The supplement of paper PMC10646978
± gives the standard deviation.

Assays:
Conditions in all cases: modulator concentration 10 µM
[1] = tested on: RAW-Dual (murine macrophage reporter line); experiment: NF-kB reporter (SEAP) activity fold change vs agonist alone; higher = enhanced NF-kB activity
Procedure, shortened: (§1)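 RAW-Dual murine macrophage reporter cells were plated at 50 000 per well in 384-well plates, pin-transferred compound to 10 μM final, and pre-incubated for 1 hour at 37 °C before a PRR agonist was added and the cells incubated overnight. NF-κB activity was read from supernatant SEAP with QUANTI-Blue at 620 nm absorbance, and IRF activity from Lucia luciferase with QUANTI-Luc by luminescence. Each signal was expressed as fold change by dividing by the mean agonist-only control on the same plate. Two replicate plates were averaged, with errors obtained by propagation.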

[2] = tested on: RAW-Dual (murine macrophage reporter line); experiment: IRF reporter (Lucia luciferase) activity fold change vs agonist alone; higher = enhanced IRF activity
Procedure, shortened: as §1

[3] = tested on: RAW-Dual (murine macrophage reporter line); experiment: viability score (confluency relative to resting cells, overnight) (fraction); higher = more viable, active = viable (0.7 or more)
Procedure, shortened: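 RAW-Dual macrophages in 384-well plates were incubated overnight with compound, final concentration 10 μM. Confluency images from IncuCyte were processed in IncuCyte software into two masks covering all imaged wells. The viability score is each well's confluency relative to resting cells, and a compound met the cutoff when both masks exceeded 70% of resting cells.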

[4] = agonist: CpG ODN 1826 0.5 ug/mL

Row | Compound | NF-kB reporter [1, 4] | NF-kB reporter ([1]; agonist: LPS 0.1 ug/mL) | NF-kB reporter ([1]; agonist: MPLA […]) | IRF reporter ([2]; agonist: 3'3'-cGAMP 10 ug/mL) | IRF reporter ([2]; agonist: LPS 0.1 ug/mL) | IRF reporter ([2]; agonist: MPLA […]) | viability score [3]
1 | Cc1ccc(NS(=O)(=O)c2cc3c4c(cccc4c2)C(=O)NC3=O)cc1C | 0.535 ± 0.034 | 0.381 ± 0.03 | 0.875 ± 0.025 | 0.532 ± 0.033 | 0.908 ± 0.092 | 0.815 ± 0.14 | 0.802 (active)
2 | O=C(Nc1cccc(Cl)c1Cl)c1cc2nc(-c3ccco3)cc(C(F)(F)F)n2n1 | 0.9 ± 0.054 | 1.01 ± 0.08 | 0.918 ± 0.055 | 0.864 ± 0.029 | 1.25 ± 0.082 | 1.21 ± 0.16 | 1 (active)
3 | COc1ccc(CNCc2cccc3ccccc23)c(OC)c1 | 0.108 ± 0.013 | 0.586 ± 0.065 | 0.607 ± 0.063 | 0.968 ± 0.076 | 1.21 ± 0.12 | 1.36 ± 0.22 | 0.354 (inactive)
4 | COc1ccnc(CS(=O)c2nc3ccc(OC(F)F)cc3[nH]2)c1OC (configuration not stated) | 1.18 ± 0.16 | 0.901 ± 0.1 | 0.879 ± 0.053 | 0.901 ± 0.056 | 1.07 ± 0.11 | 1.15 ± 0.15 | 0.999 (active)
5 | Cl.Cl.O=C(O)COCCN1CCN([C@H](c2ccccc2)c2ccc(Cl)cc2)CC1 | 1.07 ± 0.082 | 1.06 ± 0.052 | 1.01 ± 0.047 | 0.94 ± 0.057 | 0.905 ± 0.035 | 0.97 ± 0.13 | 1 (active)
6 | Cc1ccc(C2(O)C=CC(C)(C(Cl)(Cl)Cl)C=C2)cc1 (configuration not stated) | 0.687 ± 0.054 | 0.974 ± 0.063 | 1.02 ± 0.067 | 0.455 ± 0.093 | 0.989 ± 0.047 | 0.915 ± 0.14 | 1 (active)
7 | CCn1ccc(C(=O)N2CCN(c3cc(C(F)(F)F)nc(C)n3)CC2)n1 | 1.27 ± 0.098 | 1.07 ± 0.092 | 1.01 ± 0.05 | 0.637 ± 0.028 | 0.744 ± 0.035 | 0.839 ± 0.11 | 1 (active)
8 | CC(=O)Nc1ccc(C(=O)Nc2ccc(Cl)cn2)cc1 | 1.16 ± 0.099 | 1.1 ± 0.085 | 1.09 ± 0.11 | 0.942 ± 0.04 | 0.94 ± 0.086 | 1.09 ± 0.15 | 1.04 (active)
9 | Clc1ccc(C2C=C(c3ccccc3)Nc3ncnn32)cc1 (configuration not stated) | 1.08 ± 0.11 | 0.939 ± 0.091 | 0.986 ± 0.057 | 0.886 ± 0.17 | 1.1 ± 0.097 | 0.945 ± 0.062 | 1 (active)
10 | Cn1c(=O)[nH]c2nnc(-c3ccncc3)nc2c1=O | 0.815 ± 0.07 | 0.872 ± 0.077 | 1.07 ± 0.12 | 0.935 ± 0.05 | 1.32 ± 0.15 | 1.47 ± 0.2 | 1.02 (active)
11 | CN1CCN(C2=NC(=O)C(=Cc3ccc(Cl)cc3Cl)S2)CC1 | 0.833 ± 0.076 | 0.86 ± 0.068 | 1.15 ± 0.099 | 0.956 ± 0.051 | 1.42 ± 0.099 | 1.59 ± 0.18 | 0.999 (active)
12 | CC(C)C(C(=O)Nc1ccc(F)cc1)N1C(=O)c2ccccc2C1=O (configuration not stated) | 0.911 ± 0.079 | 1.06 ± 0.086 | 0.935 ± 0.077 | 0.957 ± 0.033 | 1.09 ± 0.15 | 0.943 ± 0.058 | 1.02 (active)
13 | CN(C)CCCN1c2ccccc2Sc2ccc(Cl)cc21.Cl | 0.377 ± 0.029 | 0.997 ± 0.096 | 1.87 ± 0.041 | 1.07 ± 0.073 | 1.13 ± 0.1 | 1.37 ± 0.17 | 0.306 (inactive)
14 | CCN(CC)CCNc1ccc(CO)c2sc3ccccc3c(=O)c12 [Prestw-355] | 0.178 ± 0.01 | 0.705 ± 0.065 | 1.09 ± 0.14 | 0.408 ± 0.024 | 0.964 ± 0.13 | 1.97 ± 0.17 | 0.907 (active)
15 | CCOc1ccc(N2CCN(CC(=O)O)C2=O)cc1 | 1.15 ± 0.32 | 1.06 ± 0.11 | 1.02 ± 0.1 | 0.917 ± 0.063 | 0.968 ± 0.12 | 1.15 ± 0.21 | 0.997 (active)
16 | O=S1(=O)CCC(NCc2ccccc2C(F)(F)F)C1 (configuration not stated) | 0.997 ± 0.095 | 1.13 ± 0.11 | 0.978 ± 0.08 | 1.02 ± 0.071 | 1.03 ± 0.092 | 1.04 ± 0.32 | 1 (active)
17 | CC(C)c1ccc(NC(=O)C2CCCCC2C(=O)O)cc1 (configuration not stated) | 1.19 ± 0.074 | 1.06 ± 0.07 | 0.994 ± 0.071 | 0.93 ± 0.031 | 1.51 ± 0.1 | 1.24 ± 0.12 | 0.996 (active)
18 | CCC(Oc1ccccc1)C(=O)Nc1cc([N+](=O)[O-])ccc1C (configuration not stated) | 0.91 ± 0.059 | 0.865 ± 0.073 | 0.987 ± 0.036 | 0.902 ± 0.042 | 0.997 ± 0.11 | 0.973 ± 0.14 | 1 (active)
19 | CNCc1cc(-c2ccccc2F)n(S(=O)(=O)c2cccnc2)c1.O=C(O)/C=C/C(=O)O | 0.612 ± 0.05 | 1.04 ± 0.076 | 0.98 ± 0.021 | 0.931 ± 0.054 | 0.97 ± 0.056 | 0.855 ± 0.089 | 0.999 (active)
20 | Cc1cc(CCC(=O)N(C)C2CN(c3ccc4nnc(C)n4n3)C2)ccc1F | 1.11 ± 0.058 | 1.1 ± 0.091 | 0.918 ± 0.046 | 1.19 ± 0.073 | 1.12 ± 0.095 | 1.11 ± 0.16 | 0.979 (active)
21 | Nc1ncnc2c1ncn2[C@@H]1O[C@H](CO)[C@@H](O)[C@@H]1O | 1.15 ± 0.095 | 0.941 ± 0.047 | 1.02 ± 0.053 | 0.953 ± 0.067 | 0.983 ± 0.077 | 1.02 ± 0.12 | 0.991 (active)
22 | NC(=O)c1cc2ccccc2oc1=NCc1ccccc1 | 0.907 ± 0.09 | 1.06 ± 0.067 | 0.91 ± 0.1 | 0.946 ± 0.023 | 1.16 ± 0.16 | 1.07 ± 0.22 | 1.01 (active)
23 | COc1cccc2cc(C(=O)NCc3nn(C4CCCC4)c(=O)c4ccccc34)oc12 | 0.976 ± 0.053 | 1.1 ± 0.086 | 0.846 ± 0.096 | 0.827 ± 0.062 | 1.2 ± 0.24 | 0.848 ± 0.39 | 1.02 (active)
24 | COc1cc(C)ccc1NC(=O)Cc1csc(NC(=O)Nc2ccccc2OC)n1 | 1.32 ± 0.14 | 1.02 ± 0.074 | 0.887 ± 0.1 | 0.978 ± 0.063 | 0.793 ± 0.059 | 0.818 ± 0.26 | 1 (active)
25 | COC(=O)C1C(=O)C(=CNc2ccccc2C)C(=O)CC1(C)C (configuration not stated) | 1.07 ± 0.092 | 1.02 ± 0.075 | 1.03 ± 0.1 | 0.993 ± 0.049 | 1.12 ± 0.34 | 1.08 ± 0.2 | 1.03 (active)
26 | CCc1ccc(Cc2ccc3c(c2)[C@]2(OC3)O[C@H](CO)[C@@H](O)[C@H](O)[C@H]2O)cc1.O | 1.04 ± 0.29 | 1.08 ± 0.054 | 1.07 ± 0.094 | 0.883 ± 0.033 | 1.04 ± 0.12 | 1.16 ± 0.26 | 0.987 (active)
